Data from PubChem BioAssay AID504834 (National Center for Advancing Translational Sciences (NCATS), 2011).
Hit rate of the full screen: of about 320,000 compounds, about 22,000 (6.9%) were called active. Entries that show only a call come without a potency. Another 27% or so got no clear call; they are omitted. This is one part of a sample in which actives are shown more often than they occur. The call rests on the fitted dose curve; in most records, active means well fitted inhibition curve with a large enough effect; inconclusive means small, poorly fitted or top-dose-only effect, or another doubt; inactive means no such curve, though single readings can be large or run the other way.

assay: Primary qHTS for delayed death inhibitors of the malarial parasite plastid, 96 hour incubation; conditions: P. falciparum luciferase reporter growth; series mostly up to 28.7 µM
In short: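 Erythrocytes infected with luciferase-expressing P. falciparum were dispensed at 2% hematocrit and 0.05% parasitemia (final), then incubated with compounds 96 hours at 37 C in 5% CO2. Luminescence after detection reagent addition reported growth.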
Potency means the concentration at half of the fitted maximal effect.

**Q.** Which Potency does the source give for Cc1cc(C)cc(C(=O)NCCN2CCOCC2)c1 here?
**A.** inactive

**Q.** For Cc1ccc(S(=O)(=O)N(C)CC(=O)OCC(=O)Nc2ccccc2)cc1, which Potency is on record?
**A.** inactive

**Q.** For COc1ccc(C(=O)CN2C(=O)NC3(CCc4ccccc43)C2=O)c(OC)c1 (centres undefined), which Potency is on record?
**A.** inactive

**Q.** For COC(=O)C1=C(c2ccc3ccccc3c2)C[C@@H]2CC[C@H]1N2C(=O)NCCO, which Potency is on record?
**A.** inactive

**Q.** For CCCCN1Cc2c(nc3cc(-c4ccccc4)[nH]n3c2=O)C1=O, which Potency is on record?
**A.** inactive

**Q.** Which Potency does the source give for NC(=O)NC(=O)C(OC(=O)CCNS(=O)(=O)c1ccccc1)c1ccccc1 (centres undefined) here?
**A.** inactive

**Q.** Which Potency does the source give for COc1cc2c(cc1OC)C(C(=O)Nc1cc(C)c(OC)c(C)c1)CC(=O)N2 (centres undefined) here?
**A.** inactive

**Q.** For COC(=O)Cc1ccc(OC(=O)C2CCN(S(=O)(=O)c3ccc(OC)c(OC)c3)CC2)cc1, which Potency is on record?
**A.** inactive

**Q.** Which Potency does the source give for CCCn1cc(SCC(N)=O)c2ccccc21 here?
**A.** inactive

**Q.** With COP(=O)(NS(=O)(=O)c1ccccc1)OC as the compound, how does the Potency read?
**A.** 5.22 µM (active)

**Q.** With CCN1CCN(CCNC(=O)c2ccc3c(c2)NC(=O)/C(=C\c2ccc(OC)c(OC)c2)S3)CC1 as the compound, how does the Potency read?
**A.** inactive

**Q.** For CCOc1ccc(N(CC(=O)NCC2CCCO2)S(=O)(=O)c2ccc(C)cc2)cc1 (centres undefined), which Potency is on record?
**A.** inactive

**Q.** For Cc1ccc2nc(N(CCN(C)C)C(=O)C3=COCCO3)sc2c1, which Potency is on record?
**A.** inactive

**Q.** For CC(=O)N1N=C(c2ccccc2)OC1c1cccnc1 (centres undefined), which Potency is on record?
**A.** inactive

**Q.** For Cc1nc2ncnn2c(C)c1CCC(=O)N1CCN(C(=O)c2ccco2)CC1, which Potency is on record?
**A.** inactive

**Q.** With COc1ccc(C)cc1NC(=O)CCCN1C(=O)NC(C)(C)C1=O as the compound, how does the Potency read?
**A.** inactive

**Q.** For O=C(NCCN1CCOCC1)c1ccc(/C=C2\Sc3ccccc3N(Cc3ccc(F)cc3)C2=O)cc1, which Potency is on record?
**A.** inactive

**Q.** Which Potency does the source give for COc1ccc(S(=O)(=O)N2CCCCC2)cc1NC(=O)C1CC(=O)N(c2ccc3c(c2)OCCO3)C1 (centres undefined) here?
**A.** inactive

**Q.** With Cc1nc2ccccc2c(=O)n1-c1ccc(F)c(NC(=O)c2cccs2)c1 as the compound, how does the Potency read?
**A.** inactive

**Q.** Which Potency does the source give for O=C(CNC(=O)c1ccccc1Br)NCCSc1ccc(Br)cc1 here?
**A.** inactive

**Q.** With COc1cccc(CN2CCCC(C(=O)c3ccccc3SC)C2)c1O (centres undefined) as the compound, how does the Potency read?
**A.** 1.65 µM (active)

**Q.** Which Potency does the source give for COc1ccc(OC)c(NC(=O)C2CCCN2S(=O)(=O)c2cccc3nsnc23)c1 (centres undefined) here?
**A.** 13.1 µM (active)

**Q.** Which Potency does the source give for O=C(c1cc2ccccc2o1)N1CCN(S(=O)(=O)c2ccc(Cl)s2)CC1 here?
**A.** 11.7 µM (active)

**Q.** For Cc1cc2oc(=O)cc(CN(C)Cc3ccc(OC(F)F)cc3)c2cc1Cl, which Potency is on record?
**A.** 2.62 µM (active)

**Q.** Which Potency does the source give for CC(C)c1ccc(S(=O)(=O)N2CCC3(CC2)OCCO3)cc1 here?
**A.** inactive

**Q.** With CCOC(=O)C1CCN(S(=O)(=O)c2c(C)noc2C)CC1 as the compound, how does the Potency read?
**A.** inactive

**Q.** For CC(=O)c1ccc(S(=O)(=O)NC2CC(=O)N(c3ccc4c(c3)OCCO4)C2)cc1 (centres undefined), which Potency is on record?
**A.** inactive

**Q.** Which Potency does the source give for CCOC(=O)c1sc(=NC(=O)c2ccc(Br)cc2)n(C)c1C here?
**A.** inactive

**Q.** For O=C(C1CCN(S(=O)(=O)c2ccc(Br)s2)CC1)N1CCN(c2ccccc2)CC1, which Potency is on record?
**A.** inactive

**Q.** For CC(C)(C)NC(=O)C(c1ccco1)N(Cc1ccc2c(c1)OCO2)C(=O)Cn1nnc2ccccc21 (centres undefined), which Potency is on record?
**A.** 14.7 µM (active)

**Q.** Which Potency does the source give for COc1ccc(C2=NOC(Cn3nc(C(=O)NCc4ccc5c(c4)OCO5)cc3-c3ccccc3)C2)cc1 (centres undefined) here?
**A.** 10.4 µM (active)

**Q.** Which Potency does the source give for CC1(C)CC(=O)C2=C(C1)Nc1cc(C(=O)c3ccccc3)ccc1NC2c1ccccn1 (centres undefined) here?
**A.** inactive

**Q.** For CCCN(c1ccc(C)cc1)c1nc(=O)c2cccnc2s1, which Potency is on record?
**A.** 6.57 µM (active)

**Q.** For N#Cc1ccc(Oc2cc(C(F)(F)F)nc(-c3ccccn3)n2)cc1, which Potency is on record?
**A.** inactive

**Q.** For COc1cc(OC)c(S(=O)(=O)Nc2ccccc2C(=O)O)cc1S(=O)(=O)Nc1ccccc1C(=O)O, which Potency is on record?
**A.** inactive

**Q.** With C=CCC1=C/C(=C\c2c(N)n3nc(CC(=O)N4CCOCC4)sc3nc2=O)C=C(OC)C1=O as the compound, how does the Potency read?
**A.** inactive

**Q.** With Cc1cc(C(=O)NNC(=O)c2ccccc2O)c(C)o1 as the compound, how does the Potency read?
**A.** inactive

**Q.** With CC(NS(=O)(=O)c1ccccc1)c1n[nH]c(=S)n1-c1ccccc1 (centres undefined) as the compound, how does the Potency read?
**A.** inactive

**Q.** With CN(C)C(=O)Cn1c(=O)n(S(=O)(=O)c2ccccc2)c2ccccc21 as the compound, how does the Potency read?
**A.** inactive

**Q.** Which Potency does the source give for O=C(N/N=C/c1cc2c(cc1Br)OCO2)C1COc2ccccc2O1 (centres undefined) here?
**A.** 7.38 µM (active)

**Q.** For CC1CCN(C(=O)c2ccc(S(=O)(=O)Cc3cc(F)ccc3F)c([N+](=O)[O-])c2)CC1, which Potency is on record?
**A.** 10.4 µM (active)

**Q.** With N#Cc1ccc(OCC(=O)NC(=O)NC2CCS(=O)(=O)C2)cc1 (centres undefined) as the compound, how does the Potency read?
**A.** inactive

**Q.** For COC(=O)c1[nH]c2ccc(Br)cc2c1NC(=O)Oc1ccccc1, which Potency is on record?
**A.** inactive

**Q.** Which Potency does the source give for CCC(=O)Nc1ccc(C(=O)Nc2ccc3c(c2)C(=O)N(CC2CCCO2)C3=O)cc1 (centres undefined) here?
**A.** inactive

**Q.** With COc1ccc(C(=O)N2CCCC(C(=O)c3ccccc3OC)C2)cc1OC (centres undefined) as the compound, how does the Potency read?
**A.** inactive

**Q.** Which Potency does the source give for O=C1Nc2cc(C(=O)N3CCN(c4ccc(F)cc4)CC3)ccc2NC1CSCc1cccc(F)c1 (centres undefined) here?
**A.** inactive

**Q.** Which Potency does the source give for Cc1nc2ccccn2c(=O)c1NC(=O)c1cccs1 here?
**A.** inactive

**Q.** For Cc1ccc(OCC(=O)Nc2ccccc2C(=O)NC2CC2)cc1, which Potency is on record?
**A.** inactive

**Q.** Which Potency does the source give for CSc1ccccc1NC(=O)c1cc(C2CC2)on1 here?
**A.** 7.38 µM (active)

**Q.** Which Potency does the source give for Cc1csc(NC(=O)CSc2nnc(-c3cccnc3)o2)n1 here?
**A.** inactive

**Q.** With CCS(=O)(=O)Nc1cc(C(=O)OC)ccc1C(=O)OC as the compound, how does the Potency read?
**A.** 10.4 µM (active)

**Q.** Which Potency does the source give for Cc1ccccc1-n1c(SCC(=O)NCc2cccs2)nnc1-c1ccncc1 here?
**A.** inactive

**Q.** Which Potency does the source give for O=C(N/N=C\c1cc2c(cc1Cl)OCO2)c1ccc(Br)s1 here?
**A.** inactive

**Q.** Which Potency does the source give for O=C(CC1(O)C(=O)N(CN2CCOCC2)c2ccccc21)c1ccccc1 (centres undefined) here?
**A.** inactive

**Q.** For CCCC(O)(CCC)C(=O)NN(C(=O)CCl)c1cccc(C)c1, which Potency is on record?
**A.** 1.04 µM (active)

**Q.** Which Potency does the source give for CCCCCCCC(=O)OC(CN1CCCCCC1)CN1CCCC1=O (centres undefined) here?
**A.** inactive

**Q.** For CCOC(=O)C1=C(CSc2nccn2C)NC(=O)NC1c1ccc(OC)cc1 (centres undefined), which Potency is on record?
**A.** 13.1 µM (active)

**Q.** For Cc1ccc(N(CC(=O)NCC2CCCO2)C(=O)CNS(=O)(=O)c2ccc(Cl)cc2)cc1 (centres undefined), which Potency is on record?
**A.** inactive

**Q.** With CCN(CC(=O)Nc1cccc(S(N)(=O)=O)c1)Cc1nc2ccccc2c(=O)[nH]1 as the compound, how does the Potency read?
**A.** inactive

**Q.** With CCOc1ccc(-c2nc(N)ncc2-c2ccccc2OC)c(O)c1 as the compound, how does the Potency read?
**A.** inactive

**Q.** For COc1ccc(S(=O)(=O)NCC(c2ccco2)N2CCOCC2)cc1 (centres undefined), which Potency is on record?
**A.** inactive

**Q.** For O=C(Nc1ccc2c(c1)OCO2)C1CC1(Cl)Cl (centres undefined), which Potency is on record?
**A.** inactive

**Q.** With O=C(NCCN1CCOCC1)Nc1cccc(Cl)c1 as the compound, how does the Potency read?
**A.** inactive

**Q.** For CCN(C(=O)CN1C(=O)/C(=C/c2ccc(F)cc2)SC1=S)C1CCS(=O)(=O)C1 (centres undefined), which Potency is on record?
**A.** 11.7 µM (active)

**Q.** For NC(N)=Nc1nc(-c2ccccc2)c2cc(Cl)ccc2n1, which Potency is on record?
**A.** inactive

**Q.** Which Potency does the source give for COc1cc(F)c(C2=CC(=O)CC(C)(C)C2)cc1F here?
**A.** inactive

**Q.** For COc1ccc(C(=O)NCCCN2CCOCC2)cc1Br, which Potency is on record?
**A.** inactive

**Q.** Which Potency does the source give for CCc1ccccc1NC(=O)/C(=C/c1ccccc1)c1ccccc1 here?
**A.** 8.28 µM (active)

**Q.** For NC(=O)C1CCN(C(=O)/C(=C/c2ccco2)NC(=O)c2ccccc2)CC1, which Potency is on record?
**A.** inactive
